This is part of a sample that, as a whole, favours compounds with a hit. Of some 79,000 tested, about 15% had one in any assay. Values without a mark were called inactive. Calls of active or inactive are those of the source. No stated cut-off is given here; in the data, active means growth inhibition above about 70%; inactive means the rest.
How the values were obtained:
[1] = NCI Yeast Anticancer Drug Screen. Data for the rad52 strain (AID 147);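 further: 0% = growth of vehicle-treated control cultures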; settings: S. cerevisiae rad52 mutant growth inhibition, hits give high values
Method in brief: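 Here a repair-compromised yeast strain receives each compound; its growth is then quantified and normalised to vehicle-only controls.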

[2] = NCI Yeast Anticancer Drug Screen. Data for the wt1 strain (AID 149);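 further: 0% = growth of vehicle-treated wt1 cultures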; settings: S. cerevisiae wt1 strain (SPY 50644) growth inhibition, hits give high values
Method in brief: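 Readout: yeast growth inhibition, normalised to vehicle controls, in the wt1 strain exposed to test compounds.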

[3] = NCI Yeast Anticancer Drug Screen. Data for the rad50EPP+ strain (AID 151);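 further: 0% = growth of vehicle-treated control cultures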; settings: S. cerevisiae rad50 mutant strain, hits give high values
Method in brief: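 Read-out is yeast growth inhibition relative to vehicle; cells used were the rad50EPP+ strain.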

[4] = NCI Yeast Anticancer Drug Screen. Data for the mgt1 strain (AID 153); settings: S. cerevisiae mgt1 mutant growth inhibition, hits give high values
Method in brief: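 Measured: inhibition of mgt1 yeast growth by compound, normalized to vehicle-treated cultures.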

[5] = NCI Yeast Anticancer Drug Screen. Data for the rad50 strain (AID 155);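 further: 0% = growth of vehicle-only cultures of the same strain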; settings: S. cerevisiae rad50 strain growth inhibition, hits give high values
Method in brief: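 Compounds were tested on a yeast strain with an engineered DNA damage repair alteration; the reported value is growth inhibition normalised to vehicle treatment.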

[6] = NCI Yeast Anticancer Drug Screen. Data for the mec2-1 strain (AID 157); settings: S. cerevisiae mec2-1 strain, hits give high values
Method in brief: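 Using mec2-1 yeast: add compound, measure growth, express inhibition versus vehicle-treated cultures.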

[7] = NCI Yeast Anticancer Drug Screen. Data for the rad14 strain (AID 159);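 further: 0% = growth of vehicle-treated control cultures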; settings: S. cerevisiae rad14 strain growth inhibition, hits give high values
Method in brief: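 Compound-treated yeast with a defined DNA-repair lesion; growth inhibition normalised to vehicle-treated cultures.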

[8] = NCI Yeast Anticancer Drug Screen. Data for the sgs1 mgt1 strain (AID 161);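 further: 0% = growth of cultures given vehicle only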; settings: S. cerevisiae sgs1 mgt1 strain, hits give high values
Method in brief: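 Growth of a repair-deficient yeast mutant was monitored after compound treatment and expressed as inhibition relative to vehicle-treated cultures.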

[9] = NCI Yeast Anticancer Drug Screen. Data for the CLN2oe strain (AID 163);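 further: 0% = growth of vehicle-only control cultures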; settings: S. cerevisiae CLN2oe strain, hits give high values
Method in brief: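 Whole-cell yeast growth assay. A strain engineered for altered cell-cycle control received compound, and inhibition relative to vehicle-treated cultures was recorded.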

[10] = NCI Yeast Anticancer Drug Screen. Data for the cln2 rad14 strain (AID 165);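 further: 0% = growth equal to vehicle treated cultures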; settings: S. cerevisiae cln2 rad14 strain, hits give high values
Method in brief: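 Yeast strain cln2 rad14, bearing defects in cell cycle control and DNA repair, serves as the test system; values reflect growth inhibition compared with vehicle.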

[11] = NCI Yeast Anticancer Drug Screen. Data for the bub3 strain (AID 167); settings: S. cerevisiae bub3 mutant strain, hits give high values
Method in brief: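 Growth of a checkpoint-deficient yeast mutant is measured after compound exposure. Values represent inhibition relative to vehicle.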

[12] = NCI Yeast Anticancer Drug Screen. Data for the wt2 strain (AID 169);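 further: 0% = growth of vehicle-treated yeast cultures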; settings: S. cerevisiae wt2 strain growth inhibition, hits give high values
Method in brief: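 Treated yeast vs. vehicle-treated yeast: growth inhibition determined.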

[13] = NCI Yeast Anticancer Drug Screen. Data for the mlh1 strain (AID 171);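 further: 0% = growth of vehicle-treated control cultures of the same strain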; settings: S. cerevisiae mlh1 strain growth inhibition, hits give high values
Method in brief: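 A yeast strain with a defined genetic lesion serves as the test organism. Cultures receive compound or vehicle, and growth is measured.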

[14] = NCI Yeast Anticancer Drug Screen. Data for the sgs1 strain (AID 173);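 further: 0% = growth of vehicle-only control cultures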; settings: S. cerevisiae sgs1 mutant, hits give high values
Method in brief: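 A genetically defined yeast mutant is incubated with the test compound, and its growth is compared to that of the same strain given vehicle.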

[15] = NCI Yeast Anticancer Drug Screen. Data for the mlh1 rad18 strain (AID 175); settings: S. cerevisiae mlh1 rad18 strain growth inhibition, hits give high values
Method in brief: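 Steps: expose repair-defective yeast to compound; measure growth; express inhibition against vehicle-treated controls.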

[16] = NCI Yeast Anticancer Drug Screen. Data for the rad18 strain (AID 177); settings: S. cerevisiae rad18 mutant growth inhibition, hits give high values
Method in brief: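 Measured value is growth inhibition of a yeast strain bearing a DNA repair alteration, referenced to vehicle-treated cells.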

[17] = at 5.0 µM (retest, dose inferred, filed as 0.5)
[18] = at 50.0 µM (retest, dose inferred, filed as 5.0)

Cc1nc(Nc2ccccc2[N+](=O)[O-])sc1C(=O)CC(=O)C(=O)Nc1c(C(C)C)cccc1C(C)C
growth inhibition ([1]; at 1.2 µM): -2%
growth inhibition ([1]; at 3.7 µM): -2%
growth inhibition ([1]; at 11.0 µM): -1%
growth inhibition ([1]; at 33.0 µM): -5%
growth inhibition ([1]; at 100.0 µM): 1%
growth inhibition ([2]; at 1.2 µM): 2%
growth inhibition ([2]; at 3.7 µM): 4%
growth inhibition ([2]; at 11.0 µM): 3%
growth inhibition ([2]; at 33.0 µM): 5%
growth inhibition ([2]; at 100.0 µM): 4%
growth inhibition ([3]; at 1.2 µM): 5%
growth inhibition ([3]; at 3.7 µM): 17%
growth inhibition ([3]; at 11.0 µM): 37%
growth inhibition ([3]; at 33.0 µM): 50%
growth inhibition ([3]; at 100.0 µM): 59%
growth inhibition ([4]; at 1.2 µM): -1%
growth inhibition ([4]; at 3.7 µM): 0%
growth inhibition ([4]; at 11.0 µM): 0%
growth inhibition ([4]; at 33.0 µM): -11%
growth inhibition ([4]; at 100.0 µM): -1%
growth inhibition ([5]; at 1.2 µM): -5%
growth inhibition ([5]; at 3.7 µM): -16%
growth inhibition [5, 17]: 10%
growth inhibition ([5]; at 11.0 µM): -17%
growth inhibition ([5]; at 33.0 µM): 2%
growth inhibition [5, 18]: 1%
growth inhibition ([5]; at 50.0 µM): -1.6%
growth inhibition ([5]; at 100.0 µM): 3%
growth inhibition ([6]; at 1.2 µM): 2%
growth inhibition ([6]; at 3.7 µM): 4%
growth inhibition [6, 17]: 3%
growth inhibition ([6]; at 11.0 µM): 3%
growth inhibition ([6]; at 33.0 µM): 6%
growth inhibition [6, 18]: 8%
growth inhibition ([6]; at 50.0 µM): 17.9%
growth inhibition ([6]; at 100.0 µM): 6%
growth inhibition ([7]; at 1.2 µM): 0%
growth inhibition ([7]; at 3.7 µM): -2%
growth inhibition ([7]; at 11.0 µM): 1%
growth inhibition ([7]; at 33.0 µM): 0%
growth inhibition ([7]; at 100.0 µM): 3%
growth inhibition [8, 17]: 7%
growth inhibition [8, 18]: 11%
growth inhibition ([8]; at 50.0 µM): 34%
growth inhibition ([9]; at 1.2 µM): 3%
growth inhibition ([9]; at 3.7 µM): 1%
growth inhibition ([9]; at 11.0 µM): 4%
growth inhibition ([9]; at 33.0 µM): 11%
growth inhibition ([9]; at 100.0 µM): 12%
growth inhibition [10, 17]: 35%
growth inhibition [10, 18]: 12%
growth inhibition ([10]; at 50.0 µM): 47.1%
growth inhibition ([11]; at 1.2 µM): 3%
growth inhibition ([11]; at 3.7 µM): 5%
growth inhibition [11, 17]: -3%
growth inhibition ([11]; at 11.0 µM): 7%
growth inhibition ([11]; at 33.0 µM): 12%
growth inhibition [11, 18]: 33%
growth inhibition ([11]; at 50.0 µM): 41.2%
growth inhibition ([11]; at 100.0 µM): 12%
growth inhibition ([12]; at 1.2 µM): -1%
growth inhibition ([12]; at 3.7 µM): 0%
growth inhibition ([12]; at 11.0 µM): 0%
growth inhibition ([12]; at 33.0 µM): 2%
growth inhibition ([12]; at 100.0 µM): 0%
growth inhibition ([13]; at 1.2 µM): 2%
growth inhibition ([13]; at 3.7 µM): 3%
growth inhibition ([13]; at 11.0 µM): 5%
growth inhibition ([13]; at 33.0 µM): 5%
growth inhibition ([13]; at 100.0 µM): 5%
growth inhibition ([14]; at 1.2 µM): 2%
growth inhibition ([14]; at 3.7 µM): 4%
growth inhibition ([14]; at 11.0 µM): 2%
growth inhibition ([14]; at 33.0 µM): 7%
growth inhibition ([14]; at 100.0 µM): 6%
growth inhibition [15, 17]: 4%
growth inhibition [15, 18]: 14%
growth inhibition ([15]; at 50.0 µM): -5.1%
growth inhibition ([16]; at 1.2 µM): -3%
growth inhibition ([16]; at 3.7 µM): 1%
growth inhibition ([16]; at 11.0 µM): 1%
growth inhibition ([16]; at 33.0 µM): 0%
growth inhibition ([16]; at 100.0 µM): -3%

c1ccc2c(OCC3CO3)cccc2c1 (stereo not drawn)
growth inhibition ([1]; at 1.2 µM): 3%
growth inhibition ([1]; at 3.7 µM): 12%
growth inhibition ([1]; at 11.0 µM): 45%
growth inhibition ([1]; at 33.0 µM): 86% (active)
growth inhibition ([1]; at 100.0 µM): 94% (active)
growth inhibition ([2]; at 1.2 µM): -2%
growth inhibition ([2]; at 3.7 µM): 0%
growth inhibition ([2]; at 11.0 µM): 0%
growth inhibition ([2]; at 33.0 µM): 4%
growth inhibition ([2]; at 100.0 µM): 18%
growth inhibition ([3]; at 1.2 µM): 9%
growth inhibition ([3]; at 3.7 µM): 30%
growth inhibition ([3]; at 11.0 µM): 73% (active)
growth inhibition ([3]; at 33.0 µM): 93% (active)
growth inhibition ([3]; at 100.0 µM): 96% (active)
growth inhibition ([4]; at 1.2 µM): -1%
growth inhibition ([4]; at 3.7 µM): -1%
growth inhibition ([4]; at 11.0 µM): 0%
growth inhibition ([4]; at 33.0 µM): 4%
growth inhibition ([4]; at 100.0 µM): 32%
growth inhibition ([5]; at 1.2 µM): 0%
growth inhibition ([5]; at 3.7 µM): 12%
growth inhibition [5, 17]: 36%
growth inhibition ([5]; at 11.0 µM): 66%
growth inhibition ([5]; at 33.0 µM): 89% (active)
growth inhibition [5, 18]: 94% (active)
growth inhibition ([5]; at 50.0 µM): 92.8% (active)
growth inhibition ([5]; at 100.0 µM): 95% (active)
growth inhibition ([6]; at 1.2 µM): 1%
growth inhibition ([6]; at 3.7 µM): 4%

From PubChem BioAssay (NCI)
